Screens (PubChem)
Abeta yeast res: compounds reversing amyloid beta toxicity in yeast | AID 1347071 | Potency, µM (titrated, usually from 46.1 µM), hits mostly activators | 410,000 tested, 0.063% active | yeast expressing A-beta42, growth rescue, OD600, 48 h; response scale: 0% DMSO, 100% iron-clioquinol control; also: nearly all actives have a fitted effect of over 55% in size
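Yeast growth medium received pinned compounds, then yeast cells expressing toxic A-beta were added; plates incubated at 30 C for 48 hr. Growth read as absorbance at 600 nm, normalized to DMSO and equimolar FeCl3 plus clioquinol controls.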
Mito fusion yeast: inhibitors of mitochondrial division or activators of mitochondrial fusion | S. cerevisiae fusion-defective mutant growth rescue, CellTiterGlo 48 h | Potency, µM (highest dose often 46.1 µM), for inactives: at the highest dose growth rescue (activation), actives largely listed as activators | 320,000 tested, 0.23% active | AID 485298; also: % of control where 0% means no effect; nearly all actives have a fitted effect of over 45% in size
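Yeast fusion mutant, YPEG (non-fermentable carbon), compound, 48 h at 37C non-permissive; CellTiterGlo added, 10 min RT, luminescence read. Rescued growth = division inhibition.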
FUS yeast rescue: suppressors of FUS proteinopathy in yeast. 390,000 tested, 0.24% active. S. cerevisiae FUS-expressing, growth rescue, OD600, 24 h. Potency, µM (highest dose often 76.6 µM), most hits filed as activators;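 also: plate controls were DMSO vehicle for no effect and reference control for full effect; nearly all actives have a fitted effect of over 55% in size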
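Compound concentration series was pinned onto galactose-induced FUS-expressing yeast seeded at OD 0.005. Plates sat 24hr at 30C; absorbance at 600 nm gave growth. DMSO served as background control.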
TDP-43 yeast inh: TDP-43 toxicity inhibition in yeast | TDP-43 expressing yeast growth rescue, BacTiter-Glo, 24 h | Potency, µM (titrated, usually from 46.1 µM), without a hit: at the top dose growth rescue (activation), hits mostly activators | 410,000 tested, 1.8% active | AID 652104; also: % of control where 0% means no effect; nearly all actives have a fitted effect of over 50% in size
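Yeast cells expressing TDP-43 under galactose induction are exposed to compounds for 24 hr at 30 deg C. BacTiter-Glo luminescence measures growth, so protective compounds score as activators.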
aSyn rescue: rescues yeast growth from alpha-synuclein toxicity | AID 652106 | Potency, µM (series often up to 46.1 µM), for the others: at the top dose growth rescue (activation), most hits filed as activators | 370,000 tested, 0.14% active | Yeast expressing alpha-synuclein, growth rescue, BacTiter-Glo, 24 h; also: % of control where 0% means no effect; nearly all actives have a fitted effect of over 65% in size
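Readout is rescue of growth in alpha-synuclein-expressing yeast, so inhibitors of toxicity appear as activators. Growth after 24 hr at 30 deg C in galactose medium is quantified by luminescence.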
An asterisk follows results filed as active; i = inactive; ? = inconclusive; · = no result given; [ ] = remark or other dose. Most compounds without a hit are left out; they make up all but 2.2% or so of the library. Calls follow the shape of the dose curve; as a rule, active = well fitted curve in the direction sought with a large enough effect; inconclusive = small, poorly fitted or top-dose-only effect, or another doubt; inactive = no such curve, though single readings can be large; an effect the other way counts as inactive or inconclusive. Potency is read from the fitted curve at half-maximal effect.

SMILES	Abeta yeast res	Mito fusion yeast	FUS yeast rescue	TDP-43 yeast inh	aSyn rescue
CC1CCN(c2nc3ccc(C(=O)O)cc3s2)CC1	i	-21%	·	4µM*	-11%
O=[N+]([O-])c1ccc(/C=N/Nc2nc(-c3ccccc3)c3cc(Br)ccc3n2)o1	i	1%	i	11µM*	-7%
N/C(=N\OC(=O)c1cc([N+](=O)[O-])ccc1Cl)c1cccnc1	i	-3%	i	13µM*	-3%
O=C(CSc1n[nH]c(-c2ccccc2Cl)n1)N1CCN(c2ccc(F)cc2)CC1	i	·	i	?	·
O=C1C(=Cc2ccco2)C(=O)c2ccccc21	i	-1%	·	22µM*	13%
CC(=O)CC[C@H]1CC[C@]2(CCCN(C(=O)c3ccno3)C2)O1	·	·	i	·	·
COCCNC(=O)CCCn1c(SCC(=O)c2ccc(Br)cc2)nc2c(sc3ccccc32)c1=O	i	·	i	13%	·
COC(=O)c1ccn(CSc2c(F)c(F)cc(F)c2F)n1	i	0%	i	8%	1%
CCOC(=O)/C(C#N)=C\c1cn(C)c2ccccc12	i	22%	i	28%	-4%
CC1CCC(NC(=O)c2ccc(CS(=O)(=O)c3c(Cl)cccc3Cl)o2)CC1 (stereo unspecified)	i	·	i	35µM*	·
CCC(C(=O)c1ccc2ncccc2c1)c1ccccc1 (stereo unspecified)	i	?	i	14µM*	8%
COc1cccc(NC(=O)c2oc3ccc(S(=O)(=O)N4CCC5(CC4)OCCO5)cc3c2C)c1	i	·	?	17%	·
COc1ccc2nc(-c3ccccc3)cc(C(=O)OCC(=O)N3CC(C)OC(C)C3)c2c1 (stereo unspecified)	i	28%	?	22µM*	3%
O=C(CSc1ccccc1Cl)c1ccco1	i	0%	i	16µM*	0%
O=C(COCc1cc(-c2cccs2)on1)Nc1cc(Cl)ccc1O	i	·	i	6%	·
Brc1ccc(C=C2C=c3ccccc3=C2)cc1	·	·	·	·	19%
COC(=O)CC1(c2cccc3ccccc23)C(=O)c2ccccc2C1=O	i	5%	i	22µM*	6%
CC(=O)Nc1ccc(-c2sc(Nc3cccc4ccccc34)n[n+]2-c2ccccc2)cc1	i	2%	32µM*	-4%	18%
Cc1[nH]c2ccccc2c1C(C[N+](=O)[O-])c1cccs1 (stereo unspecified)	i	10%	i	?	19%
O=C(CCCn1c(=O)c2cccn2c2ccccc21)NCCc1ccc(Cl)cc1	?	·	i	25µM*	·
CCOC(=O)/C(=C\c1ccccc1)C(=O)c1cc(C(C)=O)c(Nc2ccccc2)s1	i	10%	i	-11%	28%
CCC(C(=O)OCC(=O)Nc1ccc(SC(F)F)cc1)c1ccccc1 (stereo unspecified)	?	1%	i	10µM*	0%
CC(C)Cc1nc(N2CCN(C(=O)c3ccco3)CC2)c(C#N)c2c1CCCC2	i	-25%	?	?	-12%
COc1ccc(NC(=O)CC2Oc3ccc(C)cc3NC2=O)cc1Cl (stereo unspecified)	i	·	i	0%	·
COc1cccc(C(=O)Nc2nc(-c3nnn(-c4cccc(Cl)c4C)c3C)ns2)c1	i	·	i	22%	·
SMILES	Abeta yeast res	Mito fusion yeast	FUS yeast rescue	TDP-43 yeast inh	aSyn rescue
S=C1NCN(Cc2cccnc2)CN1Cc1ccccc1	i	-6%	i	8%	2%
COc1ccc(-c2cc(C(=O)NN=Cc3cccn3C)[nH]n2)cc1	·	·	i	·	·
O=C(c1cc(F)c(F)cc1Cl)N1CCN(c2ccc([N+](=O)[O-])c3ncccc23)CC1	i	0%	i	?	-11%
COc1ccc(Nc2nc3cc(-c4sccc4C)sc3c(=O)n2C)cc1OC	i	·	?	35µM*	10%
COc1cccc(C2CC(c3c(-c4ccccc4)c4cc(Cl)ccc4[nH]c3=O)=NN2S(C)(=O)=O)c1OC (stereo unspecified)	i	3%	35µM*	-2%	14%
Cc1ccccc1S(=O)(=O)Nc1nc2ccccc2nc1Cl	i	24%	i	10µM*	-10%
CCCCCC[C@@H](CCCc1ccccc1OC)CN(CCCC)S(C)(=O)=O	·	·	i	·	·
CCc1nc2c(OCc3ccc(Cl)cc3Cl)cccn2c1N(C)C(=O)c1ccccc1F	i	·	?	18µM*	0%
COc1ccc(-c2nnc(SCC(=O)Nc3ccccc3OC)o2)cc1	i	3%	i	?	-1%
CCCN1C(=O)/C(=C2\SC(N3CCCCC3)=NC2=O)c2ccccc21	i	16%	i	-12%	-10%
CN1/C(=C/C(=S)NC(=O)C2(C)CC2(Cl)Cl)C(C)(C)c2ccccc21 (stereo unspecified)	10µM*	8%	?	-11%[1.82 µM]	-7%
CCOc1ccc(CCNC(=O)c2nc(-c3cccc(F)c3)n3c2CCCCC3)cc1OCC	i	·	?	18µM*	·
CCOc1ccc(C(=O)CCC(=O)NCC(=O)Nc2ccc(F)c(F)c2F)cc1	i	·	i	19%	28µM*
CCOC(=O)N1CCC(NC(=O)c2ccc3c(c2)N(Cc2ccc(F)cc2)C(=O)c2ccccc2S3(=O)=O)CC1	i	·	25µM*	-17%	·
COc1ccc(Nc2nc(-c3cccc(OC)c3O)nc3ccccc23)cc1	i	18%	?	18µM*	3%
O=C(O/N=C(/c1ccccc1)c1ccncc1)c1cccc(F)c1	i	5%	i	14µM*	11%
CCOC(=O)c1ccc(N2C(=O)c3n[nH]c(-c4ccco4)c3C2c2cccc(O)c2)cc1 (stereo unspecified)	i	·	i	-1%	·
CCCCCCCCN1C(=O)[C@H](CC(=O)N2CCN(C(=O)OCC)CC2)C[C@@]2(C(=O)OCC)CCCC=C12	i	·	?	25µM*	0%
CC(C)C[C@H]1COc2cc(F)ccc2S(=O)(=O)N1C	·	·	i	·	·
C=CCOc1ccc(/C=C/C(=O)OCC(=O)N2CCN(C(C)=O)CC2)cc1	i	·	i	-13%	0%
CC(=O)n1cc(N(C(=O)CCl)c2ccc(Cl)cc2)c2ccccc21	i	-18%	i	22µM*	2%
COC(=O)c1ccc(OCC2c3cc(OC)c(OC)cc3CCN2C(=O)c2cccc(C)c2)cc1 (stereo unspecified)	i	·	?	25µM*	22%
Brc1ccc(C2=Nn3c(nnc3-c3n[nH]c4c3CCC4)SC2)cc1	i	16µM*	i	6%	0%
O=C(O)CSc1ccc2ccccc2n1	i	-6%	i	20%	-9%
O=C(CC(O)CCc1ccccc1)c1ccc(O)cc1 (stereo unspecified)	?	·	i	10µM*	-1%
